The results in this text go back to ChEMBL document CHEMBL3988442, “University of Dundee, Small-Polar-MMV Screening Library” (2021).

What all share (parameters): scale not given: direction of the effect not stated beside the values
Assay [1] addresses Protein translocase subunit SecA (Escherichia coli (strain K12)) (UniProt P10408). The assay can be described thus: Assay to Identify E. coli SecA ATPase Inhibitors. In kind it is functional. The note with it: 30 µM.
Assay [2] deals with T1, Ubiquitin-activating enzyme e1, putative (Leishmania donovani (strain BPK282A1)) (UniProt E9BSI1).
T1 sequence (whole entry): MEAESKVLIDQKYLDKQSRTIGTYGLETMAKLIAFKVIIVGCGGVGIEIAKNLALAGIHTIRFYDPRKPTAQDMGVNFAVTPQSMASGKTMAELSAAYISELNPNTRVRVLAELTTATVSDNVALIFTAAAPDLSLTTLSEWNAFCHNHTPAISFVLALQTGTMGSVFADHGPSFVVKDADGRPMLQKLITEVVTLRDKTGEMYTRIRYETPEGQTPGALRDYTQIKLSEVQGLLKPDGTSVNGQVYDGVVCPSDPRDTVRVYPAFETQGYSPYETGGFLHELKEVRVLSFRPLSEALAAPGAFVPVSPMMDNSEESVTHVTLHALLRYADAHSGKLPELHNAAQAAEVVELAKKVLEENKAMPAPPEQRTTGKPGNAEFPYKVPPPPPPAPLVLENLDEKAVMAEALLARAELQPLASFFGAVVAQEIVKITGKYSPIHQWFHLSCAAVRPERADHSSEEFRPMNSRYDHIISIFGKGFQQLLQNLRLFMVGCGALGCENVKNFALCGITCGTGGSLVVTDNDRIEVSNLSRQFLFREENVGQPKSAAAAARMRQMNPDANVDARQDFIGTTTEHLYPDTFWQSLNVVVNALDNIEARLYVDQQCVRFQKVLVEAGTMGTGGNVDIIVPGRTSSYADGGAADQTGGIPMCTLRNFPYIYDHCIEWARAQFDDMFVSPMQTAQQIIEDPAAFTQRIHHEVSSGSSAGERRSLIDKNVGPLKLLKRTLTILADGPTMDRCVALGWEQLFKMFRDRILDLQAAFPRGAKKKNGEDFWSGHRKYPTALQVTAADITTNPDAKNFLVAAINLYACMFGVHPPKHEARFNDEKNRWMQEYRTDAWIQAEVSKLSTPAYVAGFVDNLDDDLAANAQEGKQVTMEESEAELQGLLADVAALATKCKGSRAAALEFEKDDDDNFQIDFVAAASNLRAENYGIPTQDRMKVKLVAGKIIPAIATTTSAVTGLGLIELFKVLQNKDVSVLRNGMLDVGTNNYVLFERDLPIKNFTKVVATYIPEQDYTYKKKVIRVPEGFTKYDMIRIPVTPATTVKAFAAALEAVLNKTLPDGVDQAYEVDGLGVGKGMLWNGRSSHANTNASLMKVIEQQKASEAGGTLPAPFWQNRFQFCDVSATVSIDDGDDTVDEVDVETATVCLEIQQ
Kind of assay: Leishmania donovani Ubiquitin Activating Enzyme (LdE1). In kind it is functional. The note with it: 30 µM.

The target of assay [3] is AMP-activated protein kinase, AMPK (Homo sapiens) (UniProt P54646+O43741+P54619+Q9UGJ0+Q9Y478+Q13131+Q9UGI9). The assay can be described thus: AMP-dependent Kinase enzyme assay. An in vitro enzyme assay that detects ADP turnover that is directly proportional to AMPK activity. This uses naive AMPK that is activated during the assay with MK-8722. Type of assay: functional. To be noted: 30 µM.

Assay [4] deals with Sialic acid-binding Ig-like lectin 9 (Homo sapiens) (UniProt Q9Y336). The assay can be described thus: Hs-Siglec9 ALPHAscreen SOP 20170721. To be noted: 10 µM. (In general: In Alpha technology, singlet oxygen from a donor bead excites a nearby acceptor bead.)
The test system of another assay is Trypanosoma cruzi. Kind of assay: Trypanosoma cruzi phosphomannomutase and mannose-1-phosphate guanylyltransferase assay. In kind it is functional. To be noted: 10 µM.
Assay [5] addresses T2, Arginase-2, mitochondrial (Homo sapiens) (UniProt P78540).
T2 sequence (whole entry): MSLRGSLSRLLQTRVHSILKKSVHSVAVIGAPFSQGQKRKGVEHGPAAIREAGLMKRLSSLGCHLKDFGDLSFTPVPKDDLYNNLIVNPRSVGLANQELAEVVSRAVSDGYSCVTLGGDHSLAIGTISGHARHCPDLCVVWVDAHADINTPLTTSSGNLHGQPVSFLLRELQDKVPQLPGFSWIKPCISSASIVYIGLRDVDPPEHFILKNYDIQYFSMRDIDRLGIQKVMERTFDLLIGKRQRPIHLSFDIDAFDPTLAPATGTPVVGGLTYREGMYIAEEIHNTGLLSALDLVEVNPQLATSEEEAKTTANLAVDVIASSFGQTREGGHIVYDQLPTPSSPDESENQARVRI
The assay can be described thus: in vitro enzyme assay to detect the production of urea directly proportional to the activity of Arginase II. Also: in the data most compounds retested in dose-response had high values. Type of assay: functional. To be noted: 33.3 µM.

Assay [6] addresses T3, Proteasome subunit beta (Trypanosoma cruzi) (UniProt O96673).
T3 sequence (whole entry): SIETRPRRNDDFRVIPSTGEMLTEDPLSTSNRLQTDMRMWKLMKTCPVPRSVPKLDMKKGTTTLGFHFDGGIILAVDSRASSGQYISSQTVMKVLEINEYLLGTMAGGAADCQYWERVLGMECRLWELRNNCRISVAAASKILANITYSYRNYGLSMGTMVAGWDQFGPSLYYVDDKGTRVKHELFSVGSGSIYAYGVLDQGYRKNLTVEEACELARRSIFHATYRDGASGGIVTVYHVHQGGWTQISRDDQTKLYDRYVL
The assay can be described thus: Trypanosoma cruzi proteasome chymotrypsin-like activity (TcProtChymo) assay. Also: in the data most compounds retested in dose-response had high values. In kind it is functional. To be noted: 9.37 µM.

For another assay, the species on record is Homo sapiens. The assay can be described thus: To identify inhibition of the IFN signalling (Jak-Stat) pathway via expression of an eGFP reporter gene under the control of an IFN-stimulated response element (ISRE) containing MxA promoter. In kind it is functional. To be noted: 30 µM. A general note: Reporter assays use an easily measured gene product as a stand-in for the process of interest.

For assay [7], the target named is T4, Tyrosyl-tRNA synthetase, putative (Trypanosoma cruzi (strain CL Brener)) (UniProt Q4DSP6).
T4 sequence (whole entry): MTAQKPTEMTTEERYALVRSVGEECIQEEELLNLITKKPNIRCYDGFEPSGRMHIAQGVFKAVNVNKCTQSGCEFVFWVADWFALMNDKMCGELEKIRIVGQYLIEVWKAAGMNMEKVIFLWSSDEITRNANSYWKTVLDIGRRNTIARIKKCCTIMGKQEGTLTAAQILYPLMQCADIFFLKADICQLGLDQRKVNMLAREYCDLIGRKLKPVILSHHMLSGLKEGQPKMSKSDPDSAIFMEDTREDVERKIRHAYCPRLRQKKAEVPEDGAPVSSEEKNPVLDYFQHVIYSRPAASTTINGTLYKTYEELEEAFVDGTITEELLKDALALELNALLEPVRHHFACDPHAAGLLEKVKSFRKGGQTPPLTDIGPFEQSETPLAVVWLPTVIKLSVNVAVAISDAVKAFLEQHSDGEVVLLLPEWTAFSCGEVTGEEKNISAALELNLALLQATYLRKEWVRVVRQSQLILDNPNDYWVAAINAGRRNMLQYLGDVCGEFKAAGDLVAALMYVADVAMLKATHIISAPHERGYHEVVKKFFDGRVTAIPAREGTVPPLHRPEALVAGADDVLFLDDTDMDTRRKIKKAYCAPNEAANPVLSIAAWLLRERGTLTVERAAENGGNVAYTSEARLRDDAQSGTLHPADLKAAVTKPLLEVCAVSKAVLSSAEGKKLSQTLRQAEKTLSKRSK
Kind of assay: Trypanosoma cruzi tyrosyl tRNA synthetase (TcYRS) _High Tyrosine SOP. Also: in the data most compounds retested in dose-response had high values. Type of assay: functional. To be noted: 30 µM.

Assay [8] addresses T4, Tyrosyl-tRNA synthetase, putative (Trypanosoma cruzi (strain CL Brener)). Kind of assay: Trypanosoma cruzi tyrosyl tRNA synthetase (TcYRS) SOP. Type of assay: functional. The note with it: 30 µM.
In assay [9] the target is Chromo domain-containing protein 1 (Saccharomyces cerevisiae (strain ATCC 204508 / S288c) (Baker's yeast)) (UniProt P32657). The assay can be described thus: ScCHD-1 Enzyme Inhibition Assay. Also: in the data most compounds retested in dose-response had high values. In kind it is functional. The note with it: 30 µM.

Each structure is given as a SMILES string. For some of these results: Potency and affinity values are given separately.

Protein translocase subunit SecA (Escherichia coli (strain K12)), sequence (P10408 whole entry): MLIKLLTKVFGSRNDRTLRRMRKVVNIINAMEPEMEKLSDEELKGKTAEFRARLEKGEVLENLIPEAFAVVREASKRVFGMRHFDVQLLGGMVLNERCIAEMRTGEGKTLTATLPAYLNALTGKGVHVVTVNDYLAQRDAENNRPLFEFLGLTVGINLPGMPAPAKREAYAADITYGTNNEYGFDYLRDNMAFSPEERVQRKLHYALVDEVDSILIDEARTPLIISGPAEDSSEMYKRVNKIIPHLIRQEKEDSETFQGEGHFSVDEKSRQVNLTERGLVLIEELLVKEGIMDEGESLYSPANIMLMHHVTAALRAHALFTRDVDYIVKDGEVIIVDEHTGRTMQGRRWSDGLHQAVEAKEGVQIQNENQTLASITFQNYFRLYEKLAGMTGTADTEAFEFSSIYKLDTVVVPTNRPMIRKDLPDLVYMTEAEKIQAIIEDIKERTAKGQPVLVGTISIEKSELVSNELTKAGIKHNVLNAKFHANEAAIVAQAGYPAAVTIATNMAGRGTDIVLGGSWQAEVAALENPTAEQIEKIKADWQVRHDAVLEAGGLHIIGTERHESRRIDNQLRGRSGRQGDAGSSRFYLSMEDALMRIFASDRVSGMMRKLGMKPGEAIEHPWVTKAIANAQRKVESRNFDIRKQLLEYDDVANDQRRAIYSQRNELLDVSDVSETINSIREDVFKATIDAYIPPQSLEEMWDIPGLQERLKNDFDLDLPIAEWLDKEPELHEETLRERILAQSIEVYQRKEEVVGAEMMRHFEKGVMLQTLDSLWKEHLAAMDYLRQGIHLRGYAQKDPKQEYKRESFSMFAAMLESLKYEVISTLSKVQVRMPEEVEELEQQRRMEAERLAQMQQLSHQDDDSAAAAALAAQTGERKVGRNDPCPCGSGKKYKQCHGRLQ
Sialic acid-binding Ig-like lectin 9 (Homo sapiens), sequence (Q9Y336 whole entry): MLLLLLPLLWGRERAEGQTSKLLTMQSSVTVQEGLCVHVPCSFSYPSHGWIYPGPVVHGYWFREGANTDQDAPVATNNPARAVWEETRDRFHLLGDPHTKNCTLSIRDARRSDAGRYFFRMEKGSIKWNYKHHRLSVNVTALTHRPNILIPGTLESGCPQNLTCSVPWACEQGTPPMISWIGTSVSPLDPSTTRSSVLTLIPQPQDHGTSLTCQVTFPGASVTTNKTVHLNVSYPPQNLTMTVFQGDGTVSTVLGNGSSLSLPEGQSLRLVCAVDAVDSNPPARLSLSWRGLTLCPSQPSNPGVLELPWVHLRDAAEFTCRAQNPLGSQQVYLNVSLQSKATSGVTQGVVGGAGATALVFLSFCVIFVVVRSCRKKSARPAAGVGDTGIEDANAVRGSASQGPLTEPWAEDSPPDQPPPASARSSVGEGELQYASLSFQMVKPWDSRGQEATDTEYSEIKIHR
Chromo domain-containing protein 1 (Saccharomyces cerevisiae (strain ATCC 204508 / S288c) (Baker's yeast)), sequence (P32657 whole entry, the tested form may be a part): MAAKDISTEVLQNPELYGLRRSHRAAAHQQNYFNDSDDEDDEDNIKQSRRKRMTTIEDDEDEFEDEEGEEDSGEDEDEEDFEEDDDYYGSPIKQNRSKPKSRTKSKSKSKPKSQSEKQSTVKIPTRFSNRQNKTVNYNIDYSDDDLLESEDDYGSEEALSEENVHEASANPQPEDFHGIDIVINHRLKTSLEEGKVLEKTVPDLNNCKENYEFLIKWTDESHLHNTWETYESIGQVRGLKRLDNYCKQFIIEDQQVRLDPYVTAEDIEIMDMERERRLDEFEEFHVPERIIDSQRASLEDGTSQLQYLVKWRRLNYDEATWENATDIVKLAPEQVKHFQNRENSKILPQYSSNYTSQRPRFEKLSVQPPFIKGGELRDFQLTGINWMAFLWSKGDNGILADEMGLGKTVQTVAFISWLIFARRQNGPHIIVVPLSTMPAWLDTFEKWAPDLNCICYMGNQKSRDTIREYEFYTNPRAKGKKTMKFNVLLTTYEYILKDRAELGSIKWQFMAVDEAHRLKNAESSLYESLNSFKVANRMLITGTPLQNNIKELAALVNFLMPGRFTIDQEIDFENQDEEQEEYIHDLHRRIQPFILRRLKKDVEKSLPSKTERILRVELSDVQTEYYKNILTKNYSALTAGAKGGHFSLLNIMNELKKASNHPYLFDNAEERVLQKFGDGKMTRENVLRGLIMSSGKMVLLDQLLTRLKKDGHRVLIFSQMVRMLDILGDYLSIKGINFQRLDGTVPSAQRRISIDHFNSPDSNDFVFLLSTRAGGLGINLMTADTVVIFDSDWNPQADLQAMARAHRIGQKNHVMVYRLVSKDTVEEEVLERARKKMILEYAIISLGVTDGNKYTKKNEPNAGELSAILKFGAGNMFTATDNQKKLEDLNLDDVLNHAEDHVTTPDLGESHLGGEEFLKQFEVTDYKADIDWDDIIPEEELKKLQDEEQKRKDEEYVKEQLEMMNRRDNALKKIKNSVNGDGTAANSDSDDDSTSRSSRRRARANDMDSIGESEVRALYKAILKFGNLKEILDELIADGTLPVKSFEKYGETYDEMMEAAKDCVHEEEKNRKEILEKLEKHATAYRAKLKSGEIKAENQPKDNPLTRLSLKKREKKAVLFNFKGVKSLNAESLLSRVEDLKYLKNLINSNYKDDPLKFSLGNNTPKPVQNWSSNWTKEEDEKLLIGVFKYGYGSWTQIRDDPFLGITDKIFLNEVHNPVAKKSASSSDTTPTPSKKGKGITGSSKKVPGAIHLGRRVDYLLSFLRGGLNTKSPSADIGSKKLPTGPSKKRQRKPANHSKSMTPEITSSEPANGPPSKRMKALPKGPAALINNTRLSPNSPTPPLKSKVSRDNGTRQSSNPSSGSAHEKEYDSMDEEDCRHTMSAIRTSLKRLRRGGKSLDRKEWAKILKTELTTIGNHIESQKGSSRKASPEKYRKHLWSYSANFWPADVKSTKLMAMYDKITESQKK

For `COc1ccc(-c2cnc(CN3CCn4c(C)nnc4C3)o2)cc1`, the Percent Effect in [1] is -8.18%; in assay [2], 5.26%; in assay [3], -2.37%; in [4], 6.41%; with Trypanosoma cruzi, 10.9%; in assay [5], -3.06%. Also, the Percent Effect in assay [6] was 7.18%; in the assay listed under Homo sapiens, 11.6%; in [7] it was 6.37%; in assay [8] it was 19.5%; in assay [9], -14.7%.
Take `O=C(Cc1ccc2c(c1)OCCO2)NC1CCN(CC(F)F)CC1`: the Percent Effect was -6.42% in assay [1]; 7.79% in assay [2]; 6.85% in assay [3]; 8.97% in [4]; -3% in the assay with Trypanosoma cruzi; 0% in assay [5]. Moreover, the Percent Effect in [6] is 6.93%; in the assay listed under Homo sapiens it was -4.72%; in [7] it was 3.88%; in assay [8], 9.76%; in assay [9], -6.97%.
On to `C[C@@H]1CN(C2(C(=O)N3CCOCC3)Cc3ccccc3C2)C[C@H](C)O1`, for which the Percent Effect is -4.17% in assay [1]; -37.5% in assay [2]; -3.25% in [3]; 0.729% in assay [4]; 0.875% in the assay with Trypanosoma cruzi; 1.77% in assay [5]. In addition, the Percent Effect is 8.6% in assay [6]; -18.6% in the assay listed under Homo sapiens; 5.26% in assay [7]; 7.69% in assay [8]; -3.31% in assay [9].
For the molecule `CC(CN1CCOCC1)NC(=O)NCc1ccc(Cl)s1` (stereo not drawn), the Percent Effect in assay [1] is 0.411%; in [2] it was 10.5%; in [3], 7.25%; in [4], 0.82%; with Trypanosoma cruzi, -2.63%; in [5] it was -2.37%. Further, the Percent Effect is 15.8% in assay [6]; 5.71% in the assay listed under Homo sapiens; 8.51% in assay [7]; 20.8% in assay [8]; -3.24% in [9].
In the case of `CCN(C(=O)Nc1cccnc1OC)C1CC1`, the Percent Effect in [1] is -6.66%; in assay [2], 15.6%; in assay [3] it was -6.43%; in [4] it was 15.2%; with Trypanosoma cruzi, 5.24%; in assay [5], -3.2%. The Percent Effect is 7.6% in assay [6]; 5.42% in the assay listed under Homo sapiens; 4.85% in assay [7]; 19.5% in assay [8]; -9.65% in assay [9].
With `Cc1cc(C2CCCN2C(=O)c2cc3c(s2)CCC3)on1` (stereo not drawn), the Percent Effect in [1] is -6.23%; in assay [2] it was 5.26%; in assay [3] it was 2.83%; in [4] it was 3.1%; with Trypanosoma cruzi it was 6.58%; in assay [5], -1.92%. Moreover, the Percent Effect in assay [6] is 14.4%; in the assay filed under Homo sapiens, -0.279%; in assay [7], 0.49%; in [8] it was 4.88%; in assay [9], -7.02%.
With `CCn1nc(C)c2nc(C(C)C)nc(NCCOC)c21`, the Percent Effect was -4.55% in assay [1]; 6.67% in assay [2]; 7.63% in assay [3]; 3.6% in assay [4]; 2.36% in the assay with Trypanosoma cruzi; -4.4% in assay [5]. The Percent Effect in assay [6] was 15.5%; in the assay listed under Homo sapiens it was 19.2%; in assay [7] it was 5.29%; in assay [8], 12.8%; in assay [9], -9.33%.
Regarding `Cc1nc2ccccn2c1CN(Cc1cccnc1)CC1CCCO1` (stereo not drawn), the Percent Effect in assay [1] is -1.83%; in assay [2], -2.74%; in assay [3] it was 2.15%; in [4], 0.744%; in the assay on Trypanosoma cruzi it was -6.27%; in assay [5], 0.455%. Further, the Percent Effect is 7.63% in assay [6]; 13.7% in the assay listed under Homo sapiens; -2.15% in [7]; -2.5% in [8]; -1.23% in assay [9].
